Experimental data taken from PubChem BioAssay AID1479 (National Center for Advancing Translational Sciences (NCATS), 2009).
In all, about 280,000 compounds went through this assay and about 820 (0.29%) were called active. Roughly 1% stayed inconclusive and do not appear here. Calls come from the whole dose curve; as a rule, active = well fitted curve in either direction with a large enough effect; inconclusive = small, poorly fitted or top-dose-only effect; inactive = flat fitted curve, though single readings scatter. Many of the other results were omitted from the sample, so actives are more common in it than they were.

Experiment: Total Fluorescence Counterscreen for Inhibitors of the Interaction of Thyroid Hormone Receptor and Steroid Receptor Coregulator 2
Details: TRb/SRC2 Texas Red total fluorescence interference; series mostly up to 201 µM; fluorescence change, negative = quenching: at the top concentration
From the text: NIH Molecular Libraries Probe Production Network [MLPCN]
NIH Chemical Genomics Center [NCGC]
Assay Provider: R. Kip Guy, St. Jude Children's Research Hospital
Thyroid receptor (TR) regulates many homeostatic processes including basal metabolism, cardiovascular function, body weight, and lipid trafficking. TR modulators are potential therapeutics for obesity and hyperlipidemias but current thyroid analogs have undesirable side effects, particularly cardiac stimulation. To identify inhibitors that specifically prevent the interaction of TR with the steroid receptor […] 2 (SRC2), a fluorescence polarization assay was screened. This assay detects interaction of the ligand-binding domain of human TRb with a Texas Red labeled SRC2 peptide, corresponding to a 20 amino acid region of the nuclear receptor interaction domain (Arnold et al., 2006). Total fluorescence (555 nm excitation and 632 nm emission) was measured to identify potential fluorescent and light absorbing compounds. Such compounds may be artifacts that interfere with the fluorescence polarization assay.
Arnold, L. A.; Estebanez-Perpina, E.; Togashi, M.; Shelat, A.; Ocasio, C. A.; McReynolds, A. C.; Nguyen, P.; Baxter, J. D.; Fletterick, R. J.; Webb, P.; Guy, R. K. A high-throughput screening method to identify small molecule inhibitors of thyroid hormone receptor coactivator binding. Sci STKE 2006, p 13.
NCGC Assay Protocol Summary:
For screening, 5 uL/well 0.6 uM TRb and 20 nM SRC2 Texas Red in protein buffer (20mM Tris hydrochloride, 100mM NaCl, 10% glycerol, 1mM EDTA, 0.01% NP-40, 1mM DTT, 1uM T3 and 5% DMSO) was dispensed into black solid 1536-well plates (Grenier) using a solenoid-based dispenser. Following transfer of 23 nL compound or DMSO vehicle by a pin tool, the plates were centrifuged 15 s at 1000 RPM and incubated 5 hr at ambient temperature. The plates were read by an Envision (Perkin Elmer) to detect fluorescence polarization of SRC2 Texas Red (555 nm excitation and 632 nm emission). Data were normalized to unbound (all components except TRb) and bound SRC2 Texas Red controls. Total fluorescence (TF) was calculated as follows: TF = S + 2P where S and P are fluorescence readings in the parallel and perpendicular channels, respectively.
Keywords: NIH Roadmap, MLPCN, MLI, MLSMR, qHTS, NCGC, qHTS, thyroid hormone receptor, steroid receptor coactivator, fluorescence polarization
% is set by controls: 0 for no effect and ±100 for the full control effect; potency is the fitted concentration of half-maximal effect; tags give direction and shape of the fitted curve or compound fluorescence and quenching.

Row | SMILES | Potency | fluorescence change, negative = quenching
1 | CCOP(OCC)OCC | – | -0.876% (inactive)
2 | Clc1ccc([C@@]2(Cn3cncn3)C[C@H](Br)CO2)c(Cl)c1 | – | 0.213% (inactive)
3 | CCOP(=O)(OCC)SCS(=O)(=O)C(C)(C)C | – | -3.78% (inactive)
4 | CCC/C(=N\OCC)C1=C(O)CC(CC(C)SCC)CC1=O (stereo not given) | – | -0.248% (inactive)
5 | CCCCC(=O)N/N=C/c1c(O)n(CC)c(=S)n(CC)c1=O | 0.316 µM [quencher] (active) | –
6 | CCC(C)(C)c1ccc(O)c(C(C)(C)CC)c1 | – | -0.0155% (inactive)
7 | Fc1ccc(Oc2ccnc3cc(Cl)cc(Cl)c23)cc1 | – | -9.31% (inactive)
8 | CC(C)OC(=O)Nc1ccccc1 | – | -3.86% (inactive)
9 | CCCN(CCOc1c(Cl)cc(Cl)cc1Cl)C(=O)n1ccnc1 | inactive | –
10 | O=C1NC(=O)N(c2ccccc2)C(=O)/C1=C/c1ccc([N+](=O)[O-])s1 | 44.7 µM [fluorescent] (active) | –
